Data published in PMC4336329 (PLoS ONE, 2015).
About 14,000 (4.5%) of roughly 310,000 compounds showed an effect of 50% or more. The effect is printed as a negative number. Only a selection was taken, and strong results are over-represented in it overall.

biological target: human ether-à-go-go-related gene (hERG) potassium channel (human, UniProt Q12809); experiment: primary screen, population patch clamp on CHO cells stably expressing hERG; higher = less effect of the substance
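Further: peak tail current of the secondary pulse compared with the same well before compound.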

Sequence of human ether-à-go-go-related gene (hERG) potassium channel (Q12809 whole entry, looked up): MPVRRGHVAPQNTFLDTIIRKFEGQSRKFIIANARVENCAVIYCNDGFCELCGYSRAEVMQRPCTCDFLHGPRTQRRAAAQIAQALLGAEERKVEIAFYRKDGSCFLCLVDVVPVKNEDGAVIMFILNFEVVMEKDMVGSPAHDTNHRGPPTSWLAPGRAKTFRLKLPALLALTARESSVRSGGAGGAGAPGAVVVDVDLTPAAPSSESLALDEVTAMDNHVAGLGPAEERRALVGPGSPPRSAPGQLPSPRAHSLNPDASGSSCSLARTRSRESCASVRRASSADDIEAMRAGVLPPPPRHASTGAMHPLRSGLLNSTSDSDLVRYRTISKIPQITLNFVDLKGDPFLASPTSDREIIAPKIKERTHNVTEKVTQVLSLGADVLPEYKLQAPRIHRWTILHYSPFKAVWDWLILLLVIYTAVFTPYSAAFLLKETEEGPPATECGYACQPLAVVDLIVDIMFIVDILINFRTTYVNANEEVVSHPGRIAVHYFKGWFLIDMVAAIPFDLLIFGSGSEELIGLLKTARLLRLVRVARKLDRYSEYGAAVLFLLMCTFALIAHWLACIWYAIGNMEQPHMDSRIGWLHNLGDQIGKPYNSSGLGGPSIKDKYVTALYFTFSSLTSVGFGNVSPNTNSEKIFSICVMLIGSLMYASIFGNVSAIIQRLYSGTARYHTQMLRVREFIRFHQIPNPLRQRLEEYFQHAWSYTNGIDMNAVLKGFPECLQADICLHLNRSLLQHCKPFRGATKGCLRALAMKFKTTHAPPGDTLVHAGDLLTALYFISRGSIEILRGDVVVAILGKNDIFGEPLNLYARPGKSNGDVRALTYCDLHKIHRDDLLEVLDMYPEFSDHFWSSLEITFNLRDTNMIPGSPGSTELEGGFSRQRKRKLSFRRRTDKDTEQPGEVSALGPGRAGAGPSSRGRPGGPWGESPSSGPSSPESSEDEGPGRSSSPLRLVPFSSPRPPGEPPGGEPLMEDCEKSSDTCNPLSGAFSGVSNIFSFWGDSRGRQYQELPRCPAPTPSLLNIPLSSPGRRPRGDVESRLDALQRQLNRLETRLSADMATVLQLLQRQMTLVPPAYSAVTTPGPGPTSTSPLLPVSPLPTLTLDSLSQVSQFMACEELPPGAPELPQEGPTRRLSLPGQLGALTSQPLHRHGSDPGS

| SMILES | hERG current change (%, negative = inhibition) at 10uM |
| --- | --- |
| CCSC1=NCCN1C(=O)c1c(-c2ccccc2Cl)noc1C | -20.6% |
| Cc1cc(-c2nnc(SCC(=O)Nc3ccccc3F)n2N)n[nH]1 | 13.8% |
| Cc1ccc(SCC(=O)OCC(=O)N2CCN(C(=O)c3ccco3)CC2)c(C)c1 | -41.6% |
| N/C(=N\OC(=O)CCC1CCCCC1)c1ccc([N+](=O)[O-])cc1 | -8.1% |
| COc1ccc(C(=O)c2ccsc2N)cc1 | 3.5% |
| FC(F)(F)c1ccc2c(c1)n(Cc1ccccc1)c1[n+]2CCCCC1.[Cl-] | -24% |
| CCN(CC(=O)Nc1c(F)cccc1F)C(=O)CN1C(=O)NC2(CCCC2)C1=O | 22.5% |
| COc1ccc(N(CC(=O)NCCSCc2ccco2)S(=O)(=O)c2ccccc2)cc1 | -9.08% |
| CC(C)c1ccc2c(c1)C(N1CCN(C)CC1)Cc1cccnc1S2.O=C(O)/C=C\C(=O)O (centres unmarked) | -50.6% |
| Oc1ccc(Cc2ncc(C(F)(F)F)cc2Cl)cc1 | -15.4% |
| O=C(O)c1cccc(CSc2nc(-c3ccccc3)cc(C(F)(F)F)n2)c1 | 0.347% |
| CCN(CC)S(=O)(=O)c1cccc(NC(=O)COC(=O)c2n[nH]c(=O)c3ccccc23)c1 | -2.07% |
| CC1CCN(CCCNC(=O)COc2cc(=O)n(C)c3ccccc23)CC1 | 8.58% |
| Cc1cc(N2CCCc3ccccc32)n2ncnc2n1 | 6.99% |
| COc1ccccc1NC(=O)C(C)OC(=O)Cc1n[nH]c(=O)c2ccccc12 (centres unmarked) | 9.99% |
| O=C(Cc1ccc(Cl)cc1Cl)NCC1(N2CCOCC2)CCCCC1 | 5.44% |
| O=C(c1cccc(S(=O)(=O)N2CCN(c3ccc(F)cc3)CC2)c1)N1CCCCCCC1 | -45.2% |
| CCn1c(=O)cc(SCC(=O)NCCCN2CCC(C)CC2)c2ccccc21 | -13% |
| CCN(CC(=O)Nc1c(F)cccc1F)C(=O)C1CCN(C(=O)c2ccc(F)cc2)CC1 | 4.59% |
| O=C(O)COc1ccccc1/C=N/NC(=O)CSc1nc2ccccc2s1 | 9.71% |
| CCn1c(SCC(=O)NCCc2ccc(F)cc2)nnc1-c1cccs1 | -61.9% |
| COc1ccc(N(CC(=O)Nc2cccc(SC)c2)S(C)(=O)=O)cc1 | -12.5% |

| SMILES | hERG current change (%, negative = inhibition) at 10uM |
| --- | --- |
| O=C(NCCN1C(=O)S/C(=C\c2ccc(OC(F)F)cc2)C1=O)c1cnccn1 | -57.1% |
| COc1cccc(OCC(O)CN2CCN(c3ccccc3)CC2)c1.Cl (centres unmarked) | -43.4% |
| CCOc1ccc(-n2c(SCC)nc3c(c2=O)SCC3)cc1 | 15% |
| O=C(Nc1ccc(N2CCOCC2)cc1)NC1CCCCC1 | 6.25% |
| Cl.OC(COCC1COc2ccccc2O1)CN1CCN(c2ccc(F)cc2)CC1 (centres unmarked) | -79.3% |
| Cc1cccc(NC(=O)c2ccc(CN3CCN(Cc4ccccc4)CC3)cc2)c1 | -80.3% |
| CC(=O)N1CCC(N(CCN2CCOCC2)C(=S)Nc2cccc(C)c2)CC1 | 0.988% |
| Cc1ccc(S(=O)(=O)Nc2nc(CN3CCOCC3)nc3sc(C)c(C)c23)cc1 | -43% |
| Cc1cccc(C)c1NC(=O)CN(C)C(=O)c1ccccc1Sc1ccccc1C#N | -4.76% |
| CS(=O)(=O)Nc1ccc(C2=NN(S(C)(=O)=O)C(c3cccs3)C2)cc1 (centres unmarked) | -49% |
| COc1ccc(C2=NOC(C(=O)Nc3ccc4c(c3)OCCO4)C2)c(OC)c1 (centres unmarked) | 3.96% |
| Cc1cc(N2CCCC2)nc2ccc(NC(=S)NCCCOC(C)C)cc12 | -83.4% |
| O=C(c1cc([N+](=O)[O-])ccc1N1CCOCC1)N1CCN(c2ccccc2)CC1 | -32.3% |
| COc1ccccc1C/C(N)=N/OC(=O)COc1ccc(C)cc1C | 17.4% |
| CCN(CC)C(=O)c1c(NC(=O)c2ccccc2)sc(C)c1C | -6.01% |
| O=C(CN(Cc1ccccc1)C(=O)CCC(=O)Nc1ccccn1)NCCc1ccccc1 | -52.4% |
| C=CCOc1ccccc1CN1CCC(Oc2ccc(C(=O)N3CCCC3)cc2)CC1 | -41.8% |
| Cc1cc(OC(C)C(=O)NNC(=O)Nc2ccc(F)cc2F)cc(C)c1Cl (centres unmarked) | 22.3% |
| COc1ccc(NC(=S)NCCc2c[nH]c3ccccc23)cc1 | -7.49% |
| CCN(CC)S(=O)(=O)c1ccc2nc(CSc3nnnn3-c3ccc(O)cc3)[nH]c2c1 | -53.9% |
| COc1cc(OC)cc(C(=O)NCCSc2c[nH]c3ccccc23)c1 | -17.1% |
| O=C(COC(=O)/C=C/c1cccc(Br)c1)NC1CC1 | -2.84% |
